Screens: PubChem BioAssay, The Scripps Research Institute Molecular Screening Center
GBA activity up – GBA activity enhancers in patient fibroblasts, primary screen, cell-based; Lysosomal acid glucosylceramidase (Homo sapiens), P04062; L444P Gaucher fibroblasts, 4-MU-glucoside fluorescence, 3 days; activation, % at 10 µM; hit rate 0.44% among 30,000; AID 784, 2007; in the data active = activation above about 65%;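 also: 0% = vehicle wells and 100% = positive control wells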
The depositor's hits bear a star. This excerpt belongs to a sample that is enriched for hits.

SMILES	GBA activity up
CC(=O)N1C(C(=O)O)CSC1c1cccc(C)c1 (stereo unspecified)	122.1*
C/C(=N\O)c1ccc2c3ccccc3n(C)c2c1	77.2*
O=C1CCCN1CN(C(=O)c1ccccc1)c1ccc(F)cc1	9.7
Cc1ccc2nc(NC3=NCN(Cc4ccc5c(c4)OCO5)CN3)nc(C)c2c1	-39.5
C#CCOC(=O)CCC(=O)Nc1cc(OC)nc(OC)n1	-4.7
OC1CC(c2ccco2)NC2(CCCCC2)C1 (stereo unspecified)	-51.4
CC1=C(C(=O)Nc2ccccc2)C(c2ccncc2)n2nnnc2N1 (stereo unspecified)	-5.8
O=C(CCCNS(=O)(=O)c1cccc2nsnc12)NCc1ccccc1	-15.7
O=C(CCCN1Cc2ccccc2C1)c1ccc(F)cc1	18.6
Cc1ccccc1-n1nc(C)c2cc(C(=O)NCc3cccnc3)sc21	-10.3
CCN(Cc1ccncc1)S(=O)(=O)c1ccc(C(C)=O)cc1	-3.4
O=C(O)c1ccc2c(c1)CC(c1ccccc1)OC2=O (stereo unspecified)	-20.7
